A number with no mark means an inactive call. Activity calls are given as the source filed them. No rule for the calls is given here. Some results are limits rather than exact numbers.

The nature of this assay: C difficile toxins, biochemical counterscreen, UDPG substrate absence, confirmatory dose response (AID 720650). Particulars: series mostly up to 19.5 µM; activity change, negative = inhibition: at the top concentration. On the technique in general: Counterscreens check selectivity or assay interference.
`Cc1ccc(S(=O)(=O)N2CCOCC2)cc1C(=O)NCCCN1CCCC1=O`: the “activity change, negative = inhibition” value was -7.95%.
`CNC(=O)C[C@H]1CC[C@@H]2[C@H](COc3ccc(NC(=O)Nc4ccc(C)cc4)cc3C(=O)N2C)O1`: the AC50 was greater than 39 µM.
For the compound `CN1C(=O)CSc2ccc(NC(=O)N3CCc4ccccc43)cc21`, the concentration at half-maximal activity (AC50) was 20.2 µM (active).
Turning to `ClCC(CNCc1ccccc1)c1ccccc1` (centres undefined), the “activity change, negative = inhibition” value is -5.16%.
As for `O=C(NN=Cc1cc(Br)c(O)c(Br)c1)c1ccccc1NS(=O)(=O)c1cccs1`, the “activity change, negative = inhibition” value was 2.76%.
As for `O=C(NNc1nc2c(F)cc(F)cc2s1)C1COc2ccccc2O1` (centres undefined), the AC50 is 0.699 µM (active).
As to `O=C(c1ccc2c(c1)N(Cc1ccccc1)C(=O)c1ccccc1S2)N1CCCC1`, the half-maximal activity concentration (AC50) was 16.2 µM (active).
For `CNC(=O)C1Cc2c(-c3ccccc3Oc3ccccc3)ccnc2O1` (centres undefined), the AC50 was greater than 39 µM.
As for `CCn1cc(C(=O)O)c(=O)c2cc(F)c(N3CCN(C(=S)NC(=O)c4ccccc4Br)CC3)cc21`, the “activity change, negative = inhibition” value is -9.77%.
Take `O=c1c(OC2OC(CO)C(O)C(O)C2O)c(-c2ccc(O)c(O)c2)oc2cc(O)cc(O)c12` (centres undefined): the “activity change, negative = inhibition” value is -10.2%.
Regarding `COc1ccc(/C=C\c2onc(C)c2S(=O)(=O)N2CCC(C(=O)NCc3ccco3)CC2)cc1`, the “activity change, negative = inhibition” value was -7.32%.
Consider `CCN(CC)CCNc1ccc(C)c2sc3ccc(O)cc3c(=O)c12`, for which the concentration at half-maximal activity (AC50) is 5.7 µM (active).
On to `CC(C)c1cc(CN2CCN(Cc3ccc(F)c(F)c3)C(CCO)C2)[nH]n1` (centres undefined), for which the “activity change, negative = inhibition” value was -11.1%.
The same measure, in the same setting: next, `O=C(C[C@@H]1C[C@@H]2c3cc(NC(=O)c4ccc5c(c4)OCO5)ccc3O[C@@H]2[C@@H](CO)O1)NCc1cccc(F)c1`: -11.8%; `Cc1cccc(NC(=O)c2ccc(N3CCOCC3)c([N+](=O)[O-])c2)n1`: -21.8%.
With `COc1cc(/C=N/NC(=O)c2c(C)nc3ccc(Cl)cn23)cc(OC)c1OC`, the “activity change, negative = inhibition” value was -0.562%.
Regarding `COc1ccc(-c2ccc3c(c2)[C@H]2[C@H](CCN2C(=O)CN2CCOCC2)[C@@H](CO)N3)cc1`, the concentration at half-maximal activity (AC50) is 11 µM (active).
For the compound `CC1=C(C(=O)OCC2CCCO2)C(c2coc3ccccc3c2=O)C2=C(CCCC2=O)N1` (centres undefined), the “activity change, negative = inhibition” value is -5.85%.
With `C[C@H]1CN([C@@H](C)CO)C(=O)c2c(c3ccccc3n2C)-c2ccccc2CO[C@H]1CN(C)C`, the “activity change, negative = inhibition” value is 7.48%.
For `c1ccc(Cc2nnc3n2N=C(c2ccccc2)CS3)cc1`, the “activity change, negative = inhibition” value is 4.55%.
The same measure, in the same setting: the same measure for `O=c1[nH]c(CN2CCOCC2)nc2cc(Cl)ccc12`: 6.24%; for `C/C(=N\OCC(=O)Nc1nc2ccccc2s1)c1ccccc1`: 8.02%; for `CCC(C)NC(=O)CSc1nc2cc(S(=O)(=O)N3CCOCC3)ccc2n1CC` (centres undefined): -1.61%.
Take `O=C(OCC(=O)N1CCCc2ccccc21)c1ccc(C(F)(F)F)cc1`: the “activity change, negative = inhibition” value is -11.2%.
Take `Cc1onc(-c2ccccc2Cl)c1C(=O)Nc1cnn(Cc2ccccc2)c1`: the “activity change, negative = inhibition” value was -8.22%.
In the case of `CCN1CCN(c2oc(-c3ccccc3C)nc2S(=O)(=O)c2ccccc2)CC1`, the “activity change, negative = inhibition” value is -15.4%.
Take `O=C(/C=C/c1ccc(O)cc1)c1ccccc1`: the AC50 was 9.92 µM (active).
The same measure, in the same setting: next, `Oc1ccc(NC(=S)Nc2ccccc2)cc1`: 18.6 µM (active).
On to `O=c1ccc2cc(O)c(O)cc2o1`, for which the “activity change, negative = inhibition” value is -20.8%.
As for `Cc1cnc([N+](=O)[O-])n1CCOC(=O)NC(=O)c1ccc(F)cc1`, the “activity change, negative = inhibition” value is 5.97%.
`Cc1cc(C)c(S(=O)(=O)N2CCCCC2C(=O)O)c(C)c1` (centres undefined): the “activity change, negative = inhibition” value is -14%.
The same measure, in the same setting: the same measure for `COc1ccc(C(=O)Nc2c(-c3cccs3)c(=O)c3ccccc3n2C)cc1`: -20.1%.
With `CSc1cccc(NC(=O)CCc2ccccc2)c1`, the “activity change, negative = inhibition” value is 1.52%.
Turning to `CNc1nc(C23CC4CC(CC(C4)C2)C3)cs1`, the “activity change, negative = inhibition” value is 2.94%.
`CC1CN=C(Nc2cccc(S(=O)(=O)N(C)C)c2)S1` (centres undefined): the “activity change, negative = inhibition” value is 4.21%.
In the case of `CCOC(=O)C(=O)NNc1ccc(Cl)cc1`, the AC50 was 0.594 µM (active).
As to `CCNC(=O)C[C@@H]1CC[C@H]2[C@@H](COc3ccc(NC(C)=O)cc3C(=O)N2C)O1`, the “activity change, negative = inhibition” value is 5.64% [at 21 µM].
Turning to `O=C1NC(=O)/C(=C/c2ccc(O)cc2)S1`, the AC50 is 8.69 µM (active).
Consider `O=C(Cc1ccccn1)c1ccncc1`, for which the “activity change, negative = inhibition” value is -8.24%.

In general, AC50 refers to the midpoint of the concentration-response curve, whichever way the signal moves.

For the origin of these results see PubChem BioAssay AID720650 (Broad Institute, 2013).
